In PubChem BioAssay AID489036 (National Center for Advancing Translational Sciences (NCATS), 2010) one finds Potency data, which are given here for 29 compounds.

Inconclusive results are not listed. A call without a number means that no potency is given here. Active and inactive are the calls of the source. Calls follow the shape of the dose curve; as a rule, active = well fitted inhibition curve with a large enough effect; inconclusive = small, poorly fitted or top-dose-only effect, or effect the other way; inactive = flat fitted curve, though single readings scatter.

This assay can be described thus: VP16 selectivity assay for inhibitors of ROR gamma transcriptional activity. Particulars: Drosophila Schneider Gal4-VP16 UAS-luciferase reporter, 20 h; series mostly up to 92.2 µM. The essentials:
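Luciferase luminescence read after 20 hr induction with 700 uM (final) copper sulfate at ambient temperature, following 1 hr compound pretreatment. Counter-screen uses Schneider cells carrying metallothionein-driven Gal4 DBD–VP16 and a UAS-Photinus luciferase reporter.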
For the compound `COCOc1cc(OC)cc(OC)c1C(CC(=O)N1CC(C)CC(C)C1)c1ccc2c(c1)OCO2` (centres undefined), the Potency was 45.7 µM (active).

Consider `COc1cc(O)c(C(CC(=O)N2CCCC(C)C2)c2ccc(OC)c(OC)c2)c(OC)c1` (centres undefined), for which the Potency entry is “inactive”.

As for `COc1ccccc1C(CC(=O)N1C[C@H](C)C[C@H](C)C1)c1ccccc1` (some centres undefined), the Potency was 32.3 µM (active).

Consider `CCNC(=O)CCc1nc(-c2ccc(C(C)(C)C)cc2)no1`, for which the Potency was 5.75 µM (active).

Take `CCOC(=O)Cn1c(CN2CCc3ccccc3C2)nc2c1c(=O)n(C)c(=O)n2C`: the Potency was 5.12 µM (active).

Turning to `CC(C)(C)c1ccc(S(=O)(=O)Nc2ccc(C(O)(C(F)(F)F)C(F)(F)F)cc2)cc1`, the Potency is 18.2 µM (active).

With `Cc1cc(C)nc(-n2nc(C)cc2NC(=O)CNC(C)c2ccccc2)n1` (centres undefined), the Potency is 18.2 µM (active).

Turning to `CCOc1ncccc1C(=O)OCC(=O)Nc1ccc(-c2nc3ccc(C)cc3s2)cc1`, the Potency was 2.57 µM (active).

In the case of `COc1ccc(CNC(=O)[C@H](Cc2ccccc2)NC(=O)C2CCN(C(=O)[C@@H]3CCCN3C(=O)OC(C)(C)C)CC2)cc1`, the Potency result was “inactive”.

As for `COc1ccc(C(CC(=O)N2CCCC(C)C2)c2ccc3c(c2)OCO3)c(O)c1` (centres undefined), the Potency entry was “inactive”.

As for `COc1ccc(-c2nnc(-c3ccc(N(C)C)cc3)o2)cc1`, the Potency entry is “inactive”.

Take `CC(C)(C(=O)Nc1nccs1)C(c1ccccc1)c1ccc(O)cc1` (centres undefined): the Potency was 36.3 µM (active).

Consider `COc1cc(O)c(C(CC(=O)N2C[C@H](C)C[C@H](C)C2)c2ccc3c(c2)OCO3)c(OC)c1` (some centres undefined), for which the Potency entry is “inactive”.

For `COc1cc(OC)c(C(CC(=O)N2CC(C)CC(C)C2)c2ccc3c(c2)OCO3)c(OC)c1` (centres undefined), the Potency was 22.9 µM (active).

Take `COc1cc(O)c(C(CC(=O)N2CCC(C)CC2)c2ccc3c(c2)OCO3)c(OC)c1` (centres undefined): the Potency entry is “inactive”.

In the case of `CC1CCCN(C(=O)CC(c2ccccc2)c2ccc(O)cc2)C1` (centres undefined), the Potency result was “inactive”.

As to `COc1cc(O)c(C(CC(=O)N2CCCC(C)C2)c2ccccc2)c(OC)c1` (centres undefined), the Potency entry was “inactive”.

Turning to `COc1cc(O)c(C(CC(=O)N2CCCC(C)C2)c2ccc(C)cc2)c(OC)c1` (centres undefined), the Potency is 45.7 µM (active).

For the compound `COc1cc(O)c(C(CC(=O)N2CCCC(C)C2)c2ccc3c(c2)OCO3)c(OC)c1` (centres undefined), the Potency result is “inactive”.

With `CC1CCCN(C(=O)CC(c2ccc3c(c2)OCO3)c2ccc(O)cc2O)C1` (centres undefined), the Potency result was “inactive”.

As for `O=S(=O)(c1ccc(NC(=S)N/N=C/c2ccc(Oc3ccccc3)cc2)cc1)N1CCOCC1`, the Potency is 2.04 µM (active).

In the case of `COc1cc(OC)c2c(c1)OC(=O)CC2c1ccc2c(c1)OCO2` (centres undefined), the Potency entry is “inactive”.

Take `COc1cc(O)c(C(CC(=O)N2CCCCC2)c2ccc(C)cc2)c(OC)c1` (centres undefined): the Potency entry was “inactive”.

`CCOc1ccc(-c2cc(CCCC(=O)NCc3cccnc3)no2)cc1`: the Potency was 2.88 µM (active).

With `COc1cc(O)c(C(CC(=O)N2CCCCC2)c2ccc3c(c2)OCO3)c(OC)c1` (centres undefined), the Potency result is “inactive”.

Consider `COc1cc(O)c(C(CC(=O)N2CCCC(C)C2)c2ccc(-c3ccccc3)cc2)c(OC)c1` (centres undefined), for which the Potency result was “inactive”.

Turning to `O=C(CCCOc1ccccc1)Nc1nc2ccccc2[nH]1`, the Potency was 14.4 µM (active).

With `CC1CCCN(C(=O)CC(c2ccc3c(c2)OCO3)c2ccc3ccccc3c2O)C1` (centres undefined), the Potency entry is “inactive”.

`COc1cc(O)c(C(CC(=O)Nc2ccc(C)cc2)c2ccc3c(c2)OCO3)c(OC)c1` (centres undefined): the Potency was 40.7 µM (active).
